Test results taken from PubChem BioAssay (Tox21).
Inconclusive results are not listed. Activity calls are given as the source filed them. Unless noted, calls follow the shape of the dose curve; as a rule, active = well fitted curve in the direction sought with a large enough effect in the repeat runs; inconclusive = weak or mixed curves; inactive = no such curve, though single readings can be large; an effect the other way counts as inactive or inconclusive.

Tests used:
[1] = qHTS assay to identify small molecule agonists of the peroxisome proliferator-activated receptor delta (PPARd) signaling pathway - cell viability counter screen (AID 743211); also: nearly all actives have a fitted effect of over 55% in size
Method in brief: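 Read-out: CellTiter-Glo luminescence, 30 min RT, measured in the same wells as the beta-lactamase reporter. Cells: GeneBLAzer PPAR delta UAS-bla HEK293H, 3000 cells/well, compound exposure 17 h at 37C.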

[2] = biological target: Peroxisome proliferator-activated receptor delta (Homo sapiens) (UniProt Q03181); assay: qHTS assay to identify small molecule agonists of the peroxisome proliferator-activated receptor delta (PPARd) signaling pathway (AID 743212; calls by dose curve)
Peroxisome proliferator-activated receptor delta (Homo sapiens), sequence (Q03181 whole entry, looked up): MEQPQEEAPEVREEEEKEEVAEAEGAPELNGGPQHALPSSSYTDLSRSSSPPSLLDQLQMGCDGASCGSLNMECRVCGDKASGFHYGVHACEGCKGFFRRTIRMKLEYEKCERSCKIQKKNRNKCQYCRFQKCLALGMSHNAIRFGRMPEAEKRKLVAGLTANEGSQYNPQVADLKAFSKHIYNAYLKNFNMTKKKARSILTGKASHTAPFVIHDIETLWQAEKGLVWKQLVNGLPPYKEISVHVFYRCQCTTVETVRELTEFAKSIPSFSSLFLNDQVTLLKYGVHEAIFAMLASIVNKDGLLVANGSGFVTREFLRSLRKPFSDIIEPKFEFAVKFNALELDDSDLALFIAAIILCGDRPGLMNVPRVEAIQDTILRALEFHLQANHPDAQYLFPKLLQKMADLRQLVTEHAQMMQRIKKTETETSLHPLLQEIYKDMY
Method in brief: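 Cells expressing a UAS-driven beta-lactamase reporter (PPARd-bla HEK293H) were given test compounds after a 5 h settle and kept at 37 C. Reporter activity was then measured as FRET fluorescence using LiveBLAzer B/G substrate.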

[3] = qHTS assay to identify small molecule antagonists of the farnesoid-X-receptor (FXR) signaling pathway - cell viability counter screen (AID 743221; active = well fitted cell-killing curve with a large enough effect in the repeat runs, not every such curve was filed as active; also: nearly all actives have a fitted effect of over 50% in size)
Method in brief: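 HEK 293T FXR-bla cells, 5 h pre-incubation; compound + CDCA 50 uM final, 16 h, 37 C; beta-lactamase FRET read first, then CellTiter-Glo luminescence, 30 min RT.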

[4] = biological target: Vitamin D3 receptor (Homo sapiens) (UniProt P11473); assay: qHTS assay to identify small molecule agonists of the vitamin D receptor (VDR) signaling pathway (AID 743222; calls by dose curve)
Vitamin D3 receptor (Homo sapiens), sequence (P11473 whole entry, looked up): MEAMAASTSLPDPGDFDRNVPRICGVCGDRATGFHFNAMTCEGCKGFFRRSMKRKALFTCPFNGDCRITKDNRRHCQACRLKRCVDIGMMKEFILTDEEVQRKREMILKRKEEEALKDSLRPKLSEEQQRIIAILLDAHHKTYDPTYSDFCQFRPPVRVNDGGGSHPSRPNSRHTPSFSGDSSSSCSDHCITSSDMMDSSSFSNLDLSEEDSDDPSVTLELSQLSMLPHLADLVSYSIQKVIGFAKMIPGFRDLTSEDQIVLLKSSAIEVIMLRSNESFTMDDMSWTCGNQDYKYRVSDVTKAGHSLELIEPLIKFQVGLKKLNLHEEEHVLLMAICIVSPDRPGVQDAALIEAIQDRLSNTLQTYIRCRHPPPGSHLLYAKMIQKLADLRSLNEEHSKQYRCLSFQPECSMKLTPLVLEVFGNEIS
Method in brief: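 Beta-lactamase reporter readout (LiveBLAzer B/G FRET, 2 h RT) in VDR-bla cells after 16 h compound treatment at 37C, 5% CO2; cells pre-incubated 4 h before pin transfer of DMSO solutions.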

[5] = biological target: Vitamin D3 receptor (Homo sapiens) (UniProt P11473); assay: qHTS assay to identify small molecule antagonists of the vitamin D receptor (VDR) signaling pathway (AID 743223; active = well fitted inhibition curve with a large enough effect in the signal ratio in the repeat runs, not every such curve was filed as active; the % refers to the signal ratio)
Method in brief: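 Beta-lactamase reporter read-out: FRET substrate fluorescence after 2 h at room temperature, following 16 h exposure of VDR-bla cells to test compound plus 3 nM (final) 1alpha,25-dihydroxyvitamin D3 agonist at 37C.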

[6] = biological target: Peroxisome proliferator-activated receptor delta (Homo sapiens) (UniProt Q03181); assay: qHTS assay to identify small molecule antagonists of the peroxisome proliferator-activated receptor delta (PPARd) signaling pathway (AID 743215; active = well fitted inhibition curve with a large enough effect in the signal ratio in the repeat runs, not every such curve was filed as active; the % refers to the signal ratio;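 also: cells stimulated with agonist L165041 at 300 nM final during compound exposure; series mostly up to about 62 µM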)
Method in brief: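 HEK293H GeneBLAzer PPARd UAS-bla reporter cells; cpd + L165041 300 nM final, 17 h 37 C; LiveBLAzer B/G FRET substrate 2 h RT; fluorescence intensity read-out. Antagonist mode.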

[7] = qHTS assay to identify small molecule agonists of the farnesoid-X-receptor (FXR) signaling pathway - cell viability counter screen (AID 743218); also: nearly all actives have a fitted effect of over 45% in size
Method in brief: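 Luminescence from CellTiter-Glo, read after 30 min at RT, reports viability of GeneBLAzer FXR-UAS-bla HEK 293T cells treated 16 h with compounds in the wells used for the beta-lactamase reporter.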

[8] = qHTS assay to identify small molecule antagonists of the peroxisome proliferator-activated receptor delta (PPARd) signaling pathway - cell viability counter screen (AID 743213); also: nearly all actives have a fitted effect of over 50% in size
Method in brief: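 In this counter screen, HEK293H cells carrying a UAS-beta-lactamase reporter are co-treated with test compounds and 300 nM L165041 (final) for 17 h at 37 C; cell viability is quantified by CellTiter-Glo luminescence.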

[9] = biological target: Bile acid receptor (Homo sapiens) (UniProt Q96RI1); assay: qHTS assay to identify small molecule antagonists of the farnesoid-X-receptor (FXR) signaling pathway (AID 743217; active = well fitted inhibition curve with a large enough effect in the signal ratio in the repeat runs, not every such curve was filed as active; the % refers to the signal ratio)
Bile acid receptor (Homo sapiens), sequence (Q96RI1 whole entry, looked up): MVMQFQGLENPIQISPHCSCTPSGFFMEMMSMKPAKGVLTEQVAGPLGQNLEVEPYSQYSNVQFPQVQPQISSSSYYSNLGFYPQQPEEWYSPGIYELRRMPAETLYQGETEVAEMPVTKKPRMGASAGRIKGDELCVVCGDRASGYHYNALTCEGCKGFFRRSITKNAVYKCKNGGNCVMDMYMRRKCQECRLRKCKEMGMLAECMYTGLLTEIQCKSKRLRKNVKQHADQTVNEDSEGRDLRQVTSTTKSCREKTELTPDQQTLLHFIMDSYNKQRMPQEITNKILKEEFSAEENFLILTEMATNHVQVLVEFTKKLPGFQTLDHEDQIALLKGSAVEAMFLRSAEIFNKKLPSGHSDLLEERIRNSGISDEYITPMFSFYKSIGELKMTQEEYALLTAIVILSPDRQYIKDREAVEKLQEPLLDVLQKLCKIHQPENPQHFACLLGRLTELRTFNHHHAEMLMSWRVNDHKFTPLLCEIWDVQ
Method in brief: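 Read-out: beta-lactamase FRET fluorescence (LiveBLAzer B/G substrate, 2 h, room temperature) in GeneBLAzer FXR-UAS-bla HEK 293T cells. Compounds were co-dosed with 50 uM chenodeoxycholic acid (final) and incubated 16 h at 37 °C.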

[10] = biological target: Bile acid receptor (Homo sapiens) (UniProt Q96RI1); assay: qHTS assay to identify small molecule agonists of the farnesoid-X-receptor (FXR) signaling pathway (AID 743220; active = well fitted activation curve with a large enough effect in the signal ratio in the repeat runs, not every such curve was filed as active; the % refers to the signal ratio)
Method in brief: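 FXR-UAS-bla HEK 293T cells carrying a UAS-driven beta-lactamase reporter were plated for 5 h at 37C/5% CO2, then exposed to DMSO-dissolved Tox21 10K compounds for 16 h at 37C. A LiveBLAzer B/G FRET substrate was loaded for 2 h at room temperature before fluorescence reading.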

Measured: Potency

CC(C)=O
inactive: [1] | [2] | [3] | [4] | [5]

O=C(O)Cc1cn(-c2ccccc2)nc1-c1ccc(Cl)cc1
inactive: [1] | [2] | [6] | [7] | [3]

Cc1cccc2nccnc12
not listed: [2]
inactive: all other assays above

CC[C@H](C)C(=O)O[C@H]1C[C@H](O)C=C2C=C[C@H](C)[C@H](CC[C@@H](O)C[C@@H](O)CC(=O)O)[C@H]21
inactive: [1] | [8] | [6] | [7] | [3]

Cc1ccc2c(c1)OCC(=O)CO2
not listed: [2] | [5]
inactive: all other assays above

Nc1ccc([N+](=O)[O-])c(N)c1
inactive: [1] | [2] | [6] | [3] | [4] | [5]

CCOC(=O)/C=C/c1ccccc1
not listed: [8] | [9] | [10]
inactive: all other assays above

CCCCCCCC/C=C\CCCCCCCC(=O)OCCCC
not listed: [2] | [5]
inactive: all other assays above

COP(=O)(OC)OC(c1ccc(Cl)cc1)P(=O)(OC)OC (stereo unspecified)
not listed: [8] | [9] | [10]
inactive: all other assays above

CCN1CCc2nc(N)oc2CC1
not listed: [4] | [5] | [8]
inactive: all other assays above

CC(CN)CC(C)(C)CCN (stereo unspecified)
not listed: [2]
inactive: all other assays above

Cc1ccsc1/C=C/C1=NCCCN1C
not listed: [7] | [8]
inactive: all other assays above

CC(CC=O)CCCC(C)(C)O (stereo unspecified)
inactive: [1] | [2] | [6] | [7] | [3]

C[C@H](N)[C@H](O)c1cccc(O)c1
not listed: [2]
inactive: all other assays above

C=C(C)C(=O)OCCN(CC)CC
not listed: [8] | [9] | [10]
inactive: all other assays above

O=C(O)c1cc(Br)c(O)c(Br)c1
inactive: [1] | [2] | [9] | [10] | [3] | [5]

C=COCCOCCOCCOC=C
inactive: [1] | [2] | [6] | [7] | [3] | [5]

NNc1nnc(NN)c2ccccc12
not listed: [4] | [7] | [8]
inactive: all other assays above

CCOC(=O)c1ccc(OC(=O)CCCCCN=C(N)N)cc1
inactive: [1] | [2] | [3]

CCCCCCCCC1CCC(=O)O1 (stereo unspecified)
not listed: [2] | [5]
inactive: all other assays above

CCN(C)C(=O)Oc1cccc([C@H](C)N(C)C)c1
not listed: [2] | [4] | [5]
inactive: all other assays above

CCCCCOC(=O)CCC
inactive: [1] | [8] | [6] | [7] | [3]

CC(C)CC(C)CC(C)CC(C)COC(=O)c1ccccc1C(=O)OCC(C)CC(C)CC(C)CC(C)C (stereo unspecified)
not listed: [2] | [4] | [5]
inactive: all other assays above

CC(=O)OC(C)OC(=O)C(C)c1ccc(-c2ccccc2)c(F)c1 (stereo unspecified)
not listed: [2] | [5] | [7]
inactive: all other assays above

O=C(O)CCSSCCC(=O)O
not listed: [4] | [8]
inactive: all other assays above

CC1COc2ccccc2N1 (stereo unspecified)
inactive: [2] | [8] | [6] | [7] | [3] | [4]

N#Cc1ccc(C(=O)O)cc1
inactive: [1] | [7] | [10] | [3] | [5]

Nc1ccc(S(=O)(=O)Nc2ccc(Cl)nn2)cc1
not listed: [1]
inactive: all other assays above

O=C(OCC(O)CO)c1ccccc1Nc1ccnc2c(C(F)(F)F)cccc12 (stereo unspecified)
inactive: [1] | [7] | [10] | [3] | [4] | [5]

CC(N)C(=O)OC(C)(C)Cc1ccc(Cl)cc1 (stereo unspecified)
inactive: [1] | [6] | [3] | [4] | [5]

O=C(OCC1(COC(=O)c2cccnc2)CCCC(COC(=O)c2cccnc2)(COC(=O)c2cccnc2)C1O)c1cccnc1
inactive: [2] | [8] | [6] | [7] | [3]

Nc1nnc(-c2cccc(Cl)c2Cl)c(N)n1
not listed: [1]
inactive: all other assays above

Nc1cccc(O)c1
not listed: [2] | [8] | [9]
inactive: all other assays above
